A selection: hits, their analogues and other compounds. The true share with any hit is near 3.5%.
MITF primary = MITF inhibitors, primary screen, biochemical, AlphaScreen, human; AlphaScreen MITF homodimerization, bead proximity signal; inhibition, % at 2.6 µM; Microphthalmia-associated transcription factor (Homo sapiens), O75030; actives 0.91% (n = 650,000); in the data active means inhibition above about 50%
FBW7 activator = FBW7 E3 ligase activators, primary screen, biochemical, AlphaScreen, human; F-box/WD repeat-containing protein 7 (Homo sapiens), Q969H0; AlphaScreen FBW7–phospho-cyclin E peptide binding, activator screen; normalized activity (activation), % at 26.1 µM; actives 0.13% (n = 650,000); AID 1259310, 2017; in the data active means normalized activity above about 1.9%;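 further: purified mutant Fbw7 with reduced substrate affinity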
GPR151 ag = activators of human GPR151, primary screen, cell-based, PathHunter beta-arrestin, luminescence | G-protein coupled receptor 151 (Homo sapiens), Q8TDV0 | PathHunter beta-arrestin GPR151 cells | activation, % at 11.2 µM | actives 1% (n = 650,000); in the data active means activation above about 4.9%
Target sequence (Q8TDV0 whole entry, looked up): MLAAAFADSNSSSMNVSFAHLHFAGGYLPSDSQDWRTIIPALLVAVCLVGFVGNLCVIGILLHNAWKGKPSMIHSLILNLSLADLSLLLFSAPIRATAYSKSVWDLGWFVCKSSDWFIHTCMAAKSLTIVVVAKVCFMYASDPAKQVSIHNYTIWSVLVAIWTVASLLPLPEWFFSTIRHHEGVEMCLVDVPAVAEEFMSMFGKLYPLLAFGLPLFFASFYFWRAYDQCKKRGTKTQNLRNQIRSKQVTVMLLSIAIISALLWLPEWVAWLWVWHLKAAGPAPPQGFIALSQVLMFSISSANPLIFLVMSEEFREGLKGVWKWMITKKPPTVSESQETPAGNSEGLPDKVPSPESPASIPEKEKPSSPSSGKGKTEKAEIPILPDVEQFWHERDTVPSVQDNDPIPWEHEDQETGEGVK
TEAD-YAP block = TEAD-YAP interaction inhibition, primary screen, TEAD-YAP interaction inhibitor project, luminescence, HEK-TIYL cells | TEAD-Gal4/YAP UAS-luciferase luminescence | inhibition, % at 9.12 µM | actives 1.4% (n = 640,000); in the data active means inhibition above about 32%
MITF inh conf = MITF inhibitors, retest of hits, confirmation, biochemical, AlphaScreen, triplicate; AlphaScreen MITF homodimerization, biotin/His-MITF beads; actives 16% (n = 4,700); inhibition, % at 2.6 µM; shares compounds with MITF primary;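 active means inhibition above a cutoff derived from the DMSO control wells, cut at about 28% in these data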;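 further: inhibitors lower the bead chemiluminescence by keeping MITF from dimerizing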
AS interf DR = AlphaScreen optical interference compounds, dose response, counter-screen, biochemical, HTS; AlphaScreen optical interference counterscreen, cell-free; shares compounds with MITF primary; actives 6% (n = 480); AID 1259373, 2018; IC50, µM; call rule not given here
AS interf ctr = AlphaScreen optical interference compounds, counter-screen for MITF inhibitor project, biochemical, triplicate | shares compounds with MITF primary | LysRS AlphaScreen counterscreen, signal interference | inhibition, % at 2.6 µM | actives 7.6% (n = 4,700);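 active means inhibition above a cutoff derived from the DMSO control wells, cut at about 30% in these data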
Of the large screens only hits and unclear results are named; the others gave an inactive call (follow-up assays come after a bar, where shown).

CSc1ccc(Cc2nnc(NC(=O)c3cc(C)oc3C)o2)cc1	none
N#Cc1c(-c2ccc(Br)cc2)cc(C2CC2)nc1SCC(=O)c1ccccc1	MITF primary 66.4 | MITF inh conf inactive | AS interf ctr inactive
Cc1cc2ncn(Cc3noc(-c4ccco4)n3)c2cc1C	MITF primary 55 | MITF inh conf 33 | AS interf DR inactive | AS interf ctr inactive
CN1CCN(CCCCN2C(=O)c3ccccc3C2=O)CC1	MITF primary 87 | MITF inh conf inactive | AS interf ctr inactive
O=C1CSC(=S)N1CCCCCCN1C(=O)CSC1=S	none
Cc1ccccc1NC(=O)C1(N(Cc2ccccc2)C(=O)Cc2nc(N)n[nH]2)CCCCC1	MITF primary 79 | MITF inh conf 101 | AS interf ctr 101
COc1ccc(CN2CCC(N3CCCCC3)CC2)c(OC)c1	none
Clc1ccccc1-c1ncc2ccccn12	MITF primary 63 | MITF inh conf inactive | AS interf ctr 36
Cc1c(CNCc2cccnc2)c(C(=O)O)c(C)n1Cc1c(F)cccc1Cl	none
Cc1nc(N2CCCCC2)c2ccsc2n1	MITF primary 92 | MITF inh conf inactive | AS interf ctr inactive
Nc1ccc(S(=O)(=O)N2CCOC3CCCCC32)cc1 (stereo not given)	MITF primary 76.5 | MITF inh conf inactive | AS interf ctr inactive
COc1ccc(C/C(C)=N/Nc2nc3ccccc3[nH]2)cc1	MITF primary 67 | MITF inh conf inactive | AS interf ctr 38
CCC(C)(C)c1ccc(OCCN2CCNCC2)cc1	MITF primary 72 | MITF inh conf inactive | AS interf ctr inactive
COCCN(C(C)=O)c1nnc(-c2ccc(F)cc2)s1	none
C=CCN(CC=C)CCCOc1ccc(C)cc1OC	MITF primary 55 | MITF inh conf inactive | AS interf ctr inactive
c1cncc(-c2n[nH]c(C3CCN(Cc4ccncc4)CC3)n2)c1	MITF primary 53.6 | MITF inh conf inactive | AS interf ctr inactive
CCN(CC)C(=O)C1CCCN(Cc2cccc(C)c2)C1 (stereo not given)	none
Oc1ccc([C@H]2Oc3cc(O)cc(O)c3C[C@H]2O)cc1	none
COc1ccccc1CNC(=O)CN1CCN(C)CC1	MITF primary 80 | MITF inh conf inactive | AS interf ctr inactive
O=C(COc1ccccc1)NCCCS(=O)(=O)N1CCN(c2ncccn2)CC1	none
Cc1ccccc1-c1nc2ccccc2[nH]1	none
O=C1N[C@@H](COCc2ccccc2)C(=O)N2CCN(C(=O)NC3CCCCC3)C[C@H]12	MITF primary 72 | MITF inh conf 68 | AS interf DR inactive | AS interf ctr inactive
CC(C)C(=O)N1CCCC(c2nnc(-c3cccs3)o2)C1 (stereo not given)	none
O=C(CSCc1ccc(Br)cc1)N1CCCCCC1	none
c1ccc2c(c1)ncn2CC1CCN(Cc2cn3ccccc3n2)CC1	MITF primary 89.2 | MITF inh conf 28.6 | AS interf DR inactive | AS interf ctr inactive
CN1C(=O)[C@H]2CN(C(=O)NC3CCCCC3)CCN2C(=O)[C@@H]1CO	MITF primary 76.4 | MITF inh conf 71.0 | AS interf DR inactive | AS interf ctr inactive
CCN1CCN(CCOCCOc2ccc3ccccc3c2Cl)CC1	MITF primary 51.2 | MITF inh conf inactive | AS interf ctr inactive
CCC(=O)Nc1nc(-c2ccc([N+](=O)[O-])cc2)cs1	none
Cc1cc(Cl)cc(C)c1OCCOCCNC(C)C	MITF primary 51 | MITF inh conf inactive | AS interf ctr inactive
CC(C)(c1ccc(O)c(N)c1)c1ccc(O)c(N)c1	MITF primary 73.6 | MITF inh conf inactive | AS interf ctr 33.0
Nc1c(Br)cc(C(=O)OCC(=O)c2ccc([N+](=O)[O-])cc2)cc1Br	none
Cc1nnc(-c2ccccc2)c(=O)n1/N=C/c1ccccc1Cl	none
CN1CCN(CCCOc2ccc(OCc3ccccc3)cc2)CC1	MITF primary 59 | MITF inh conf inactive | AS interf ctr inactive
CCN1CCN(CCOCCOc2ccccc2)CC1	MITF primary 53.8 | MITF inh conf inactive | AS interf ctr inactive
CCc1ccc(CN2CCN(Cc3cccc(Oc4ccccc4)c3)CC2)cc1	MITF primary 67 | MITF inh conf inactive | AS interf ctr inactive
CS(=O)(=O)N1CCN(c2ccc([N+](=O)[O-])c(N3CCN(Cc4ccccc4)CC3)c2)CC1	MITF primary 83 | MITF inh conf inactive | AS interf ctr inactive
CCN(CC)CCN(C)Cc1ccc(F)cc1F	MITF primary 56.7 | MITF inh conf inactive | AS interf ctr inactive
COc1ccccc1NC(=O)N1CCN(C)CC1	MITF primary 52 | MITF inh conf inactive | AS interf ctr inactive
Cc1cccc(C)c1N1CCN(C(=O)c2cc3cc(Br)ccc3oc2=O)CC1	MITF primary 88 | MITF inh conf inactive | AS interf ctr inactive
CCOC(=O)c1c(NC(=O)CN2CCCCCC2)sc2c1CCCCC2	none
Cc1ccnc(NC(=S)NC(=O)c2ccc(Cl)cc2)c1	none
Cc1nc2ccccc2nc1CN1CCN(C2CCCCC2)C(CCO)C1 (stereo not given)	none
O=C(O)c1ccc(N2C(=O)/C(=C\c3ccco3)SC2=S)cc1O	none
C1=CC2CC1CC2CN1CCN(C2CCCCCC2)CC1 (stereo not given)	MITF primary 55 | MITF inh conf inactive | AS interf ctr inactive
CN(C)CCNC(=O)CN1C(=O)COc2ccccc21	none
CC1CCN(C2CCN(Cc3cccc(Cl)c3)CC2)CC1	MITF primary 57.1 | MITF inh conf inactive | AS interf ctr inactive
COc1ccc(-c2ccc3nnc(SCc4cccnc4)n3n2)cc1	none
CN(CCc1ccccn1)C(=O)COc1ccc2ccccc2c1	MITF primary 84.5 | MITF inh conf inactive | AS interf ctr inactive
CCn1c(=O)n(CC)c2cc(NC(=O)c3ccccc3[N+](=O)[O-])c(Br)cc21	none
CCOc1ccc(NC(=O)CNC(=O)C2CCCCC2)cc1	none

Source: PubChem BioAssay
